Test results published in publication PMC7862700, “An all-to-all approach to the identification of sequence-specific readers for epigenetic DNA modifications on cytosine”.

Experiments:
Test in all cases: DAPPL (digital affinity profiling via proximity ligation, sequencing); 10 mM Tris-HCl pH 7.5, 50 mM NaCl, 1 mM DTT, 4% glycerol, room temperature, 30 min; GST-TFs on glutathione beads, 16-mer random dsDNA library, 0.1% formaldehyde crosslink after washing; high values mean tight binding
Settings in all cases: protein: recombinant; tags: N-terminal GST; dsDNA, one strand shown
ELK4 = target: T1, ELK4 (Homo sapiens, UniProt P28324-2 1-405)
T1 sequence: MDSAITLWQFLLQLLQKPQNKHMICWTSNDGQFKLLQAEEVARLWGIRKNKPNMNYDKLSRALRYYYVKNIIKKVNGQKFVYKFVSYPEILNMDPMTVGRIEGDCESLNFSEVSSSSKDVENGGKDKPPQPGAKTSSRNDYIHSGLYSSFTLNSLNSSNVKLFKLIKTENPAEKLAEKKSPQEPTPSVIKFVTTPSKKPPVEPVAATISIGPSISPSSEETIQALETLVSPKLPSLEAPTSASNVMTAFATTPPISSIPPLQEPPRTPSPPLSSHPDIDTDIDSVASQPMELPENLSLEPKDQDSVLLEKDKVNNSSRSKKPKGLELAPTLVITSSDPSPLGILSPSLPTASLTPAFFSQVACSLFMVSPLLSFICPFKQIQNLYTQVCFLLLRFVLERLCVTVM
Outline: (§1)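 Binding signal is defined as a hexamer's read frequency for one factor over its frequency for the tag-only sample. To obtain reads, GST-fused human transcription factors were expressed in yeast, captured on glutathione beads, barcoded with DNA and pooled with that sample. Pools met 200 nmole of a 16-mer random double-stranded DNA library in Tris/NaCl/DTT/glycerol buffer for 30 min at room temperature before washing, 0.1% formaldehyde crosslinking, proximity ligation (BsaI/T4 ligase, 1 h, 37 °C), PCR and Illumina NextSeq500 sequencing.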

ETV2 = target: T2, ETV2 (Homo sapiens, UniProt O00321 1-342)
T2 sequence: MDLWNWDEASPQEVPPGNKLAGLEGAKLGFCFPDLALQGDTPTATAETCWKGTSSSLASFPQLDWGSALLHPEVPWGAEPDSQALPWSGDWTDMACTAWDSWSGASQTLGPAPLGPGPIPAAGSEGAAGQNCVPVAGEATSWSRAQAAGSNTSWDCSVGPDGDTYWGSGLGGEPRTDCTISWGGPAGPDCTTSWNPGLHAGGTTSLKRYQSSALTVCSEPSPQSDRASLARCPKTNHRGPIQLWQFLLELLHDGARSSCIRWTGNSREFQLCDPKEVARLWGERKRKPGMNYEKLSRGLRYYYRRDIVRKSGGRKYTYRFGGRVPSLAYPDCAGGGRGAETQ
Outline: as §1

ELF3 = target: T3, ELF3 (Homo sapiens, UniProt P78545 1-371)
T3 sequence: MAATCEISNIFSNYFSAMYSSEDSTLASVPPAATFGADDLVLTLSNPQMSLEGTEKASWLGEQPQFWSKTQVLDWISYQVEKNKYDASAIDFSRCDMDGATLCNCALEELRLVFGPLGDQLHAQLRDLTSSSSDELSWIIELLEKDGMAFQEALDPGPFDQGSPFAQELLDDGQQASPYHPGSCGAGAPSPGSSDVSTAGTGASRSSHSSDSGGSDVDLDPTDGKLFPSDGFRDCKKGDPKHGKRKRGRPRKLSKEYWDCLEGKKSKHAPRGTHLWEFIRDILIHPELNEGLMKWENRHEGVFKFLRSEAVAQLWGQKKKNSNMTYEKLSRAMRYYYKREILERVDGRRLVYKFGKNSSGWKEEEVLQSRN
Outline: as §1

SPDEF = target: T4, SPDEF (Homo sapiens, UniProt O95238 1-335)
T4 sequence: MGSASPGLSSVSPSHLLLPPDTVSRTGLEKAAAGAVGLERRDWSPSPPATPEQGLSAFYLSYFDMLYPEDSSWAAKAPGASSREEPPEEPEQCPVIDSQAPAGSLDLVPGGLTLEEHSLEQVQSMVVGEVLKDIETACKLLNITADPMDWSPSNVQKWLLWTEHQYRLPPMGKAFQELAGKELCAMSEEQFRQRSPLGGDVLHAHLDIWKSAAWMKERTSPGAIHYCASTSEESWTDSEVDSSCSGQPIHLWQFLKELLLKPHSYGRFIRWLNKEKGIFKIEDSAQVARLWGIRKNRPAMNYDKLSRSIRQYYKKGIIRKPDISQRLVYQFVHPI
Outline: as §1

ETV7 = target: T5, ETV7 (Homo sapiens, UniProt Q9Y603 1-341)
T5 sequence: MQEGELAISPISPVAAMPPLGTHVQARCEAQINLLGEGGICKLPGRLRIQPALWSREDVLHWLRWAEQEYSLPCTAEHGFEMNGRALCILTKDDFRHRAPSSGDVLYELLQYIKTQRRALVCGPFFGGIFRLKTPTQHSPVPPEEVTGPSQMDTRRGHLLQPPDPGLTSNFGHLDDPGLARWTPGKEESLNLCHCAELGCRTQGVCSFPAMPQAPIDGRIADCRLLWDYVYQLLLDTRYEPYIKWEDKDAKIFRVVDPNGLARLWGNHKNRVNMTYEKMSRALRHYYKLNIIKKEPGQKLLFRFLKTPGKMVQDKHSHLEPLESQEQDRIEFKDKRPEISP
Outline: as §1

CRX = CRX (Homo sapiens, UniProt O43186 1-299)
Sequence of CRX (O43186 whole entry): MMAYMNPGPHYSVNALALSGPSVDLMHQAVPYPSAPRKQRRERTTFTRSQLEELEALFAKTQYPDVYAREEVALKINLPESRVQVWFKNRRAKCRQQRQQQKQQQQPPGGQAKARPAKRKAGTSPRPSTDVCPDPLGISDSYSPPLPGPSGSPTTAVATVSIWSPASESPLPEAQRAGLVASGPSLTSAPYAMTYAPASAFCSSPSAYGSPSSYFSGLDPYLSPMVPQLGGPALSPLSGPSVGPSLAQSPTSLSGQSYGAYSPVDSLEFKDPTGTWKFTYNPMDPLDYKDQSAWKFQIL
Outline: as §1

Sequence | binding signal (ELK4) | binding signal (ETV2) | binding signal (ELF3) | binding signal (SPDEF) | binding signal (ETV7) | binding signal (CRX)
TGTAAC | 1.37 fold enrichment (6-mer frequency, TF over GST control) | 1.21 fold enrichment (6-mer frequency, TF over GST control) | 1.22 fold enrichment (6-mer frequency, TF over GST control) | 1.23 fold enrichment (6-mer frequency, TF over GST control) | 1.18 fold enrichment (6-mer frequency, TF over GST control) | 
ATGGCG |  |  | 1.03 fold enrichment (6-mer frequency, TF over GST control) | 1.02 fold enrichment (6-mer frequency, TF over GST control) | 1.01 fold enrichment (6-mer frequency, TF over GST control) | 
GTTATA |  |  | 1.13 fold enrichment (6-mer frequency, TF over GST control) | 1.03 fold enrichment (6-mer frequency, TF over GST control) | 1.05 fold enrichment (6-mer frequency, TF over GST control) | 1.08 fold enrichment (6-mer frequency, TF over GST control)
ACTGTA | 1.08 fold enrichment (6-mer frequency, TF over GST control) | 1.17 fold enrichment (6-mer frequency, TF over GST control) |  | 1.02 fold enrichment (6-mer frequency, TF over GST control) |  | 
AGTGGT | 1.1 fold enrichment (6-mer frequency, TF over GST control) |  | 1.01 fold enrichment (6-mer frequency, TF over GST control) |  | 1.14 fold enrichment (6-mer frequency, TF over GST control) | 
GTTGCG | 1.01 fold enrichment (6-mer frequency, TF over GST control) | 1.03 fold enrichment (6-mer frequency, TF over GST control) |  |  | 1.04 fold enrichment (6-mer frequency, TF over GST control) | 
GTTGTA |  |  | 1.04 fold enrichment (6-mer frequency, TF over GST control) | 1.04 fold enrichment (6-mer frequency, TF over GST control) | 1.06 fold enrichment (6-mer frequency, TF over GST control) | 
AACGGA |  | 1.02 fold enrichment (6-mer frequency, TF over GST control) | 1.03 fold enrichment (6-mer frequency, TF over GST control) | 1.23 fold enrichment (6-mer frequency, TF over GST control) | 1.01 fold enrichment (6-mer frequency, TF over GST control) | 
GTAGTT | 1.1 fold enrichment (6-mer frequency, TF over GST control) | 1.04 fold enrichment (6-mer frequency, TF over GST control) | 1.09 fold enrichment (6-mer frequency, TF over GST control) | 1.05 fold enrichment (6-mer frequency, TF over GST control) | 1.03 fold enrichment (6-mer frequency, TF over GST control) | 
TACCCC | 1.19 fold enrichment (6-mer frequency, TF over GST control) | 1.19 fold enrichment (6-mer frequency, TF over GST control) | 1.04 fold enrichment (6-mer frequency, TF over GST control) | 1.02 fold enrichment (6-mer frequency, TF over GST control) | 1.1 fold enrichment (6-mer frequency, TF over GST control) | 1.03 fold enrichment (6-mer frequency, TF over GST control)
ATTGGC | 1.06 fold enrichment (6-mer frequency, TF over GST control) | 1.1 fold enrichment (6-mer frequency, TF over GST control) | 1.24 fold enrichment (6-mer frequency, TF over GST control) | 1.12 fold enrichment (6-mer frequency, TF over GST control) | 1.04 fold enrichment (6-mer frequency, TF over GST control) | 1.07 fold enrichment (6-mer frequency, TF over GST control)
TGGTGG | 1.04 fold enrichment (6-mer frequency, TF over GST control) | 1.03 fold enrichment (6-mer frequency, TF over GST control) |  | 1.02 fold enrichment (6-mer frequency, TF over GST control) | 1.09 fold enrichment (6-mer frequency, TF over GST control) | 
CCCGGT | 1.13 fold enrichment (6-mer frequency, TF over GST control) |  | 1.06 fold enrichment (6-mer frequency, TF over GST control) | 1.11 fold enrichment (6-mer frequency, TF over GST control) | 1.01 fold enrichment (6-mer frequency, TF over GST control) | 
AGTAAC |  | 1.05 fold enrichment (6-mer frequency, TF over GST control) |  |  |  | 
ACGGTT |  | 1.16 fold enrichment (6-mer frequency, TF over GST control) |  | 1.04 fold enrichment (6-mer frequency, TF over GST control) | 1.04 fold enrichment (6-mer frequency, TF over GST control) | 
ACCGCA | 1.05 fold enrichment (6-mer frequency, TF over GST control) | 1.3 fold enrichment (6-mer frequency, TF over GST control) | 1.29 fold enrichment (6-mer frequency, TF over GST control) | 1.13 fold enrichment (6-mer frequency, TF over GST control) | 1.12 fold enrichment (6-mer frequency, TF over GST control) | 1.01 fold enrichment (6-mer frequency, TF over GST control)
TGCCGG |  |  | 1.11 fold enrichment (6-mer frequency, TF over GST control) | 1.21 fold enrichment (6-mer frequency, TF over GST control) |  | 
ATAGCG |  |  | 1.11 fold enrichment (6-mer frequency, TF over GST control) |  |  | 
ACATAG |  | 1.11 fold enrichment (6-mer frequency, TF over GST control) | 1.14 fold enrichment (6-mer frequency, TF over GST control) | 1 fold enrichment (6-mer frequency, TF over GST control) | 1.13 fold enrichment (6-mer frequency, TF over GST control) | 
GTTGAC | 1.25 fold enrichment (6-mer frequency, TF over GST control) | 1.07 fold enrichment (6-mer frequency, TF over GST control) | 1.09 fold enrichment (6-mer frequency, TF over GST control) | 1.07 fold enrichment (6-mer frequency, TF over GST control) | 1.19 fold enrichment (6-mer frequency, TF over GST control) | 
GCTTGT |  | 1.03 fold enrichment (6-mer frequency, TF over GST control) | 1.09 fold enrichment (6-mer frequency, TF over GST control) |  | 1.09 fold enrichment (6-mer frequency, TF over GST control) | 
AGTGAC |  |  |  |  | 1.03 fold enrichment (6-mer frequency, TF over GST control) | 
AGTGTA |  |  |  |  | 1.1 fold enrichment (6-mer frequency, TF over GST control) | 
GCAATT | 1.01 fold enrichment (6-mer frequency, TF over GST control) | 1.01 fold enrichment (6-mer frequency, TF over GST control) | 1.17 fold enrichment (6-mer frequency, TF over GST control) | 1.06 fold enrichment (6-mer frequency, TF over GST control) | 1.18 fold enrichment (6-mer frequency, TF over GST control) | 
CATGAC | 1.09 fold enrichment (6-mer frequency, TF over GST control) | 1.3 fold enrichment (6-mer frequency, TF over GST control) | 1.15 fold enrichment (6-mer frequency, TF over GST control) | 1.2 fold enrichment (6-mer frequency, TF over GST control) | 1.11 fold enrichment (6-mer frequency, TF over GST control) | 
GTAGCT | 1.17 fold enrichment (6-mer frequency, TF over GST control) |  | 1.18 fold enrichment (6-mer frequency, TF over GST control) |  | 1.12 fold enrichment (6-mer frequency, TF over GST control) | 1.02 fold enrichment (6-mer frequency, TF over GST control)
GCCTGC | 1.18 fold enrichment (6-mer frequency, TF over GST control) | 1.15 fold enrichment (6-mer frequency, TF over GST control) | 1.13 fold enrichment (6-mer frequency, TF over GST control) | 1.02 fold enrichment (6-mer frequency, TF over GST control) | 1.13 fold enrichment (6-mer frequency, TF over GST control) | 
CCCTGA | 1.1 fold enrichment (6-mer frequency, TF over GST control) | 1.17 fold enrichment (6-mer frequency, TF over GST control) |  |  |  | 1.03 fold enrichment (6-mer frequency, TF over GST control)
